We go through 40 molecules from PubChem BioAssay (NCI).

About 83,000 compounds went through this panel and 20% of them were active in at least one assay; those are over-represented in the sample as a whole.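 Single-dose data. Exposure time 48 hours. Values below 10 considered active.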 Values without a mark were called inactive. The source made the active and inactive calls.

For this assay, the system named is MCF7 breast. The experiment in a line: NCI-60 one-dose screen, 48 h (100 = growth as untreated, 0 = no growth, -100 = all killed). The conditions noted are these: 10 µM unless noted. How it is done: Growth inhibition of the MCF7 human tumor cell line is measured as a screen for anti-cancer activity. Cells are grown in 96 well plates and exposed to the test compound for 48 hours. Compounds are tested at a single concentration, which is 10^-5 M for most compounds. The reported endpoint is percent growth (GI% or GIPRCNT), where numbers from 0 - 100% represent growth inhibition, and numbers from -100% - 0 represent cell death. For example, a value of 40 represents 60% growth inhibition. A value of 0 means no net growth occurred over the course of the experiment. A value of -40 indicates 40% of cells at the beginning of the experiment died by the end of the experiment. A value of -100 means all cells are dead at the end of the experiment.
NCI-60 Human Tumor Cell Lines Screen was performed using the standard one-dose NCI protocol, which is described in more detail at https://dtp.cancer.gov/discovery_development/nci-60/default.htm.
Compounds with GIPRCNT values below 10 were considered active. Activity score was based on GIPRCNT using the following formula: […]
Score is 0 for GIPRCNT values of 100 or above, 50 for GIPRCNT values of 0, and 100 for GIPRCNT values of -100.
Turning to `c1nc2ccc(-c3cc4ccc5[nH]ncc5c4c4c3CCCC4)cc2[nH]1`, the growth is 59%.

`CN1CCN(CCOc2ccc(-c3cnc4c(-c5cccc(F)c5F)cnn4c3)cc2)CC1`: the growth is -23.8% (active).

Consider `COc1cc(-c2nc3cc(Cl)c(Cl)cc3[nH]2)ccc1OCC(=O)N=Nc1c(O)[nH]c2ccc(Cl)cc12`, for which the growth was 1.63% (active).

For the molecule `CS(=O)(=O)Nc1cc(-c2ccc3ncc(C#N)c(Nc4ccc(F)c(Cl)c4)c3c2)cnc1Cl`, the growth was 4.03% (active).

For `CSc1nn2c(-c3ccc4ccccc4c3)ccnc2c1C#N`, the growth is 10% (active).

Turning to `Cc1nc2c(c(=O)[nH]1)C(c1ccccc1)c1ccc3ccccc3c1O2` (stereo not given), the growth was 11.4%.

Take `Cc1ccc(/C=C/C(=O)c2cccc(OCCCOc3cccc(C(=O)/C=C/c4ccc(C)cc4)c3)c2)cc1`: the growth was 2.54% (active).

Regarding `N#Cc1cccc(C2C3=C(COC3=O)N(CCO)c3cc4c(cc32)OCO4)c1` (stereo not given), the growth was 22.4%.

Turning to `CCOC(=O)/C=C1\S/C(=N\Nc2cc(=O)[nH]c3ccccc23)N(c2ccccc2)C1=O`, the growth was 91.5%.

`O=S1(=O)C=C(c2ccccc2)C(c2ccccc2)=C1`: the growth was 6.2% (active).

Take `C[C@H](C(=O)N(CCc1ccc(Cl)c(Cl)c1)Cc1cncs1)[C@@H]1CC[C@H](C[C@H](C)n2cc(CN3CCC(c4ccc(Cl)cc4)CC3)nn2)O1`: the growth was 85.8%.

As for `CCCCNc1nnc2n(Cc3ccccc3)c(=O)c3c4c(sc3n12)CCCC4`, the growth is 43.4%.

On to `COc1ccc(C2=CN3CC=CC3CC2=O)cc1` (stereo not given), for which the growth is 93.4%.

For `Cc1cc(Nc2ccc(C(=O)N3CCCC3)cc2)nc(NCCCNc2ccnc3cc(Cl)ccc23)n1`, the growth was 51.6%.

With `CNC(=O)c1cc(Oc2cccc3nc(NC(=O)Nc4cc(C(F)(F)F)ccc4Cl)ccc23)ccn1`, the growth is 85%.

As to `CCOC(=O)C(=Cc1ccc(-c2ccccc2)cc1)C(=O)OCC`, the growth was 16.9%.

As for `O=C(NCc1cccc(CNC(=O)Nc2nc3ccccc3[nH]2)c1)Nc1nc2ccccc2[nH]1`, the growth was -43.7% (active).

For `Cc1cc2c(cc1C)N(C(=O)CCl)CC(=O)N2`, the growth is 19.6%.

In the case of `Cn1cc(-c2csc(-c3cn(CCCN4CCOCC4)c4ccccc34)n2)c2cccnc21`, the growth is 85.6%.

As for `Cc1ccccc1Nc1cc(O)c2c(=O)cc(-c3ccccc3)oc2c1`, the growth is 15.5%.

With `C#Cc1cccc(Nc2nc(C)nc3cc(NC(=O)CCl)ccc23)c1`, the growth is -68% (active).

For the molecule `C=C(C)[C@@H]1CC[C@]2(C)[C@H](CC=C3[C@@H]4CC(C)(C)CC[C@]4(CO)CC[C@]32C)[C@@]1(C)CCCN`, the growth was -41.4% (active).

With `C=C1C(=O)O[C@H]2[C@H]1CC/C(COC(=O)/C=C/C(=O)OC/C1=C/CC[C@@]3(C)O[C@H]3[C@H]3OC(=O)C(=C)[C@@H]3CC1)=C\CC[C@@]1(C)O[C@@H]21`, the growth was 22.2%.

On to `O=C1C(Nc2ccccn2)=C(I)C(=O)c2ncccc21`, for which the growth is -58.7% (active).

With `C=CCN1C(=O)c2cccc3c(N4CCOCC4)ccc(c23)C1=O`, the growth is -0.408% (active).

With `Oc1c(CN2CCCC2)cc(CSCc2ccccc2)c2cccnc12`, the growth was 8.46% (active).

Take `O=C(Cc1ccc(NC(=O)c2cccc(Cl)c2)cc1)NCc1ccccc1`: the growth was 22.1%.

For the molecule `CC1(C)N=C(N)N=C(N)N1c1ccc(CCCCc2ccccc2)c(Cl)c1`, the growth was 1.84% (active).

Regarding `O=C(/C=C/c1ccc(Oc2ccc(Br)cc2)cc1)c1ccc(Br)cc1`, the growth was 73%.

`C=CC(=O)Nc1ccc(Oc2nccc(Nc3nnc(-c4ccc(C)cc4)s3)n2)cc1`: the growth was 80.6%.

As to `C=CCOC(=O)C1=C(C)N(CC)C(=O)NC1c1c(Cl)n(C)c2ccccc12` (stereo not given), the growth was 98.7%.

Regarding `O=C1Nc2ccccc2/C1=C/c1cccn1C(=O)c1ccc(Cl)s1`, the growth is 12.3%.

As to `C/C=C(\C)C(=O)N[C@H]1C(O)C[C@]2(C)C3CC[C@@]4(C)C(CC[C@@H]4C(C)N(C)C)C3CCC2C1O` (stereo not given in full), the growth was 28.6%.

Turning to `CC(=O)Oc1ccc(OC(C)=O)c2ccccc12`, the growth is 57.3%.

Consider `Cc1ncc(C(=O)Nc2ccc(CN3CCN(C)CC3)c(C(F)(F)F)c2)cc1C#Cc1cnc(N)c2ncccc12`, for which the growth is -58.6% (active).

For `Nc1[nH]c(=S)nc2oc(-c3ccccc3)c(-c3ccccc3)c12`, the growth is 96.6%.

Consider `COc1ccc(/C=C/C(=O)c2ccc(NC(=O)CSc3nc4c([nH]3)c(=O)n(C)c(=O)n4C)cc2)cc1OC`, for which the growth is 40.7%.

For `COc1ccc(/C=C/c2c(C(=O)/C=C/c3ccccc3)c(C)nc3ccccc23)cc1`, the growth was 12.8%.

As to `NNCCc1ccc(NC(=O)CCCc2ccc(C(=O)Nc3ccccc3N)cc2)cc1`, the growth was 57.8%.

On to `C=C(CNCCc1ccc(O)cc1)[C@@H]1CC[C@]2(CO)CC[C@]3(C)[C@H](CC[C@@H]4[C@@]5(C)CCC(=O)C(C)(C)[C@@H]5CC[C@]43C)[C@@H]12`, for which the growth is -1.07% (active).
